DT40 TDP1 CPT = growth inhibition of DT40 Tdp1-/-;hTDP1 cells with camptothecin (screen for TDP1 inhibitors) | chicken DT40 Tdp1-/-;hTDP1 cells + 20 nM CPT, ATP luminescence, 48 h | Potency, µM (series often up to 46.2 µM), actives largely listed as inhibitors | 420,000 compounds, 12% hits | AID 686979; note: nearly all actives have a fitted effect of over 55% in size
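Chicken DT40 Tdp1-/- cells stably complemented with human TDP1 were seeded at 400 cells/well in medium containing 20 nM camptothecin, exposed to pin-transferred compounds, and grown at 37 °C for at least 48 hr. Viability was read as ATP luminescence.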
HT1080 IDH1KD tx = kills HT-1080 cells with IDH1 knockdown | HT-1080 IDH1 knockdown viability, ATP luminescence, 48 h | Potency, µM (top dose mostly 46.1 µM), actives largely listed as cytotoxic | 360,000 compounds, 2% hits | AID 686971
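IDH1KD HT-1080 cells, 750/well, RPMI + 5% FBS; compound pinned after 2 h settling; 48 h, 37 °C; CellTiter-Glo luminescence; % activity normalised to DMSO and no-cell wells; curves fitted, classed by r2 and efficacy.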
HT1080NT lethal = kills 2HG-producing HT-1080-NT fibrosarcoma cells. Potency, µM (top dose mostly 46.1 µM), most hits filed as cytotoxic. HT-1080-NT fibrosarcoma viability, CellTiter-Glo ATP luminescence, 48 h. AID 686970. 360,000 compounds, 1.6% hits;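 note: NT is the 2HG producing partner of a matched IDH1 knockdown line; nearly all actives have a fitted effect of over 55% in size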
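HT-1080-NT fibrosarcoma cells (2HG-overproducing), 750 cells/well in RPMI with 5% FBS, dosed after 2 h and incubated 48 h at 37C. CellTiter-Glo luminescence normalized to DMSO and no-cell wells; concentration-response curves fitted and classed.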
DT40 TDP1 no CPT = qHTS for Inhibitors of human tyrosyl-DNA phosphodiesterase 1 (TDP1): qHTS in cells in absence of CPT. DT40 Tdp1-/- hTDP1 cells, no CPT, ATP luminescence, 48 h. Potency, µM (highest dose often 46.2 µM), actives largely listed as inhibitors. 420,000 compounds, 15% hits. AID 686978, 2013; note: nearly all actives have a fitted effect of over 55% in size
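Seeded 400 DT40-hTDP1 cells/well (vehicle DMSO, no 20 nM CPT); pinned compounds; ≥48 hr at 37 °C; CellTiter-Glo luminescence as viability measure.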
IL-1B inflam inh = inhibitors of inflammasome signaling (IL-1 beta secretion); THP-1 LPS/ATP IL-1B secretion, AlphaLISA, 16 h; hits give low values; activity change, % at 57.5 µM; 360,000 compounds, 4.7% hits; AID 743279; in the data active = activity change below about -50%; inconclusive = mostly about -30% to -49%
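THP-1 cells pretreated 1 hr with compounds (up to 57.5 uM final), then stimulated with LPS (250 ng/mL final) plus ATP (1.25 mM final); secreted IL-1B measured by AlphaLISA after 16 hr, decreased signal indicating inhibition.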
Numbers stand for hits; - = inactive; ? = inconclusive; . = no result shown; ! = a repeat was not active; [ ] = dose if it differs, or a comment. Hits are enriched below; roughly 19% of the tested compounds scored in any of these assays. Unless noted, calls come from the whole dose curve; as a rule, active = well fitted curve in the direction sought with a large enough effect; inconclusive = small, poorly fitted or top-dose-only effect, or another doubt; inactive = no such curve, though single readings can be large; an effect the other way counts as inactive or inconclusive.

SMILES | DT40 TDP1 CPT | HT1080 IDH1KD tx | HT1080NT lethal | DT40 TDP1 no CPT | IL-1B inflam inh
O=C(CSc1nnnn1-c1ccccc1)CC(=O)Nc1ccc(Cl)cc1 | ? | ? | ? | ? | -
CCOC(=O)C1=C(COC(=O)COc2ccc(C(C)=O)cc2)NC(=O)NC1C (stereo not given) | - | - | - | - | -
CC(C)c1ccc(NS(=O)(=O)c2ccc3nc(-c4ccccc4)[nH]c3c2)cc1 | 14.6µM | . | . | ? | .
Clc1ccc(/C=C\c2nccc3c2[nH]c2ccccc23)cc1 | ? | 18µM | 21µM | ? | -
Cc1ccc(OCC(=O)N/N=C\c2c(C)n(C)c3ccccc23)c([N+](=O)[O-])c1 | ? | ? | - | 18µM | ?
Cc1ccnc(NC(=O)CNC(=O)c2ccc(Br)o2)c1 | - | - | - | - | -
CCCOc1cccc(C(=O)Nc2cc(-c3ccccc3)no2)c1 | 11.6µM | . | . | ? | .
N#Cc1ccc(/C=N/NC(=O)c2cc(-c3cccs3)nc3ccccc23)cc1 | 9.2µM | 10µM | ? | 21µM | -
O=C(N/N=C/c1cccc(C(F)(F)F)c1)c1ccc(O)cc1 | - | - | - | - | -81
O=C(N/N=C/c1ccccc1OCc1ccccc1)c1cccs1 | ? | - | - | 14.6µM | -
COc1ccc(C2(C(=O)NCCc3ccccc3)CCCC2)cc1OC | - | - | - | - | -
CCOc1ccc(/C=N/Nc2nc(C)cs2)c(O)c1 | 10.3µM | - | - | ? | -
COCCNC(=O)/C(C#N)=C1\N=C(NC(=O)c2ccco2)c2ccccc21 | ? | - | - | ? | ?
COc1ccc(Cc2nnc(Nc3ccc(C)cc3)o2)cc1OC | 8.2µM | ? | - | 6.5µM | -
CCCCSCCCNC(=O)C1CCC(CNS(=O)(=O)c2c(C)cc(C)cc2C)CC1 (stereo not given) | 14.6µM | . | . | 18.4µM | .
Cc1cccc(OCC(=O)Nc2ccc3c(c2)N(C)C(=O)c2ccccc2S3)c1 | 10µM | . | . | 10µM | .
CCn1c(SCC(=O)Nc2nc(-c3ccccc3)cs2)nnc1-c1ccccc1 | ? | ? | ? | ? | -63
O=C(NNc1ncccc1Cl)c1c(Cl)cccc1Cl | ? | - | - | ? | -
COc1nc(N2CCCC2)nc(-n2nnc(C(C)=O)c2C)n1 | - | ? | - | ? | -
COc1ccc(/C=N/NC(=O)CCCOc2ccc(Cl)cc2Cl)cc1 | - | - | - | - | -
COc1ccc(-n2c(C)c3c(C)nnc(C)c3c2C)cc1OC | 16µM | - | - | 15µM | -
CC(=O)c1ccc(NC(=O)c2cc3sccc3n2Cc2ccc(Cl)cc2)cc1 | 16µM | . | . | 16µM | .
CCOC(=O)CC(NS(=O)(=O)c1ccc2[nH]c3c(c2c1)CCCC3)c1ccccc1Cl (stereo not given) | 18µM | . | . | ? | .
CN1CCN(Cc2cc(Cl)c3cccnc3c2OC(=O)c2cccs2)CC1 | 4.61µM | - | - | 4.61µM | -
Cc1ccc(S(=O)(=O)c2nc(-c3ccc(F)cc3)oc2N2CCN(c3ccccc3)CC2)cc1 | ? | . | . | 18µM | .
SMILES | DT40 TDP1 CPT | HT1080 IDH1KD tx | HT1080NT lethal | DT40 TDP1 no CPT | IL-1B inflam inh
CC(C(=O)N1CCc2ccccc21)N1CCN(S(=O)(=O)c2cccs2)CC1 (stereo not given) | ? | - | - | ? | -
Oc1c(Cl)cc(Oc2cc(Cl)c(O)c(CN3CCOCC3)c2)cc1CN1CCOCC1 | - | - | - | ? | -
CCOC(=O)C1=C(COC(=O)COc2ccc(C#N)cc2)NC(=O)NC1C (stereo not given) | - | - | - | 16µM | -
COc1ccc(Nc2cc(C(=O)NCc3ccccc3)c3ccccc3n2)cc1 | ? | . | . | - | .
CC(=O)c1ccc(N2CCN(C(=O)CNS(=O)(=O)c3ccc4c(c3)OCCCO4)CC2)c(F)c1 | ? | - | - | ? | -
Cc1cc(C)n(NC(=S)NC2CCCC2)c(=O)c1C#N | - | - | - | - | -
CCc1nc2ccc(C(=O)N(CC)CCN(C)C)cn2c1N(C)Cc1cccs1 | - | - | - | - | -
NNC(=O)c1ccc(OCC2CC(c3ccc(Cl)cc3)=NO2)cc1 (stereo not given) | ? | ? | ? | ? | -
Cc1ccc2nc(N3C(=O)C(O)=C(C(=O)c4ccc(C)o4)C3c3ccc(O)cc3)sc2c1 (stereo not given) | - | - | - | - | -
CCOC(=O)Cn1c(COc2ccccc2OC)[n+](C)c2ccccc21 | ? | - | - | - | -
CC(O)(c1cccc(F)c1)c1nc(-c2ccccc2)cs1 (stereo not given) | 21µM | ? | ? | 18µM | -
O=C(c1cccc(-n2cccc2)c1)N1CCN(S(=O)(=O)c2ccccc2Br)CC1 | - | - | - | ? | ?
COc1ccc(S(=O)(=O)N(C)c2ccc(C(=O)N3CCOCC3)cc2)cc1 | - | - | - | ? | -
COc1ccc(C(CNC(=O)c2cc3ccccc3o2)N2CCCC2)cc1 (stereo not given) | ? | - | - | ? | -
COc1ccc(CNC(=O)Cn2ccc(NC(=O)OCc3ccccc3)nc2=O)cc1 | ? | - | - | - | -
Cc1ccc(C)c(N2CCN(CCCNC(=O)c3cnn(-c4ccccc4Cl)c3C3CCN(C(=O)OC(C)(C)C)CC3)CC2)c1 | 4.6µM | . | . | 4.6µM | .
CCc1nc2c(OCCOc3ccccc3)cccn2c1N(C)C(=O)C1CC1 | 16µM | - | - | ? | -
COc1ccc(/C=C/C(=O)Nc2sc(Cc3ccccc3)c(C)c2C(N)=O)cc1 | - | - | - | - | -
CCOC(=O)C(=CNc1cc(C)ccc1C)C(=O)OCC | ? | - | - | 16µM | -
O=C(Nc1nc2c(s1)CCCC2)Oc1ccccc1 | - | - | - | - | -
Cc1ccc(-c2nc3ccc(Cl)cn3c2Nc2ccc3c(c2)OCCO3)o1 | 21µM | . | . | 16µM | .
COc1ccc(Nc2nnc(-n3nc(C)cc3C)c3ccccc23)cc1 | - | . | . | - | .
CCOc1ccc(OCC)c(NS(=O)(=O)c2c(C)[nH]c(=O)[nH]c2=O)c1 | - | . | . | - | .
COC(=O)[C@@]12C[C@@H](CC(=O)NCCc3ccccc3OC)C(=O)N(Cc3ccco3)C1=CCC(C)(C)C2 | ? | ? | ? | ? | -

Screening data deposited in PubChem by National Center for Advancing Translational Sciences (NCATS).
